Bioassay records (PubChem)
CYP2C9 inhib: blockers of cytochrome P450 2C9 activity – biochemical, luminescence, ADME assay, primary screen; P11712; CYP2C9 Supersomes, luciferin-H conversion; inhibition, % at 5 µM; 96,000 compounds, 20% hits; AID 777, 2007;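 active = blocking of liver enzyme CYP2C9 beyond about 50% at 5 µM, limit read from the data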
sEH inh: soluble epoxide hydrolase inhibitors, primary screen, biochemical, human sEH | Bifunctional epoxide hydrolase 2 (Homo sapiens), P34913 | recombinant human sEH enzymatic activity assay | inhibition, % at 2 µM | 91,000 compounds, 0.34% hits | AID 707, 2007; in the data active = inhibition above about 80%
CYP2C19 inhib: blockers of cytochrome P450 2C19 activity – biochemical, luminescence, ADME assay, primary screen; P33261; CYP2C19 Supersomes, luciferin-H EGE luminescence, 30 min; inhibition, % at 5 µM; 96,000 compounds, 21% hits; AID 778, 2007;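 active = CYP2C19 inhibition above a set limit at 5 µM in the primary screen, cut at about 50% in these data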;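 note: plate controls were negative control wells for no effect and 2.5 mM tranylcypromine positive control for full effect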
Target sequence (P33261 whole entry, looked up): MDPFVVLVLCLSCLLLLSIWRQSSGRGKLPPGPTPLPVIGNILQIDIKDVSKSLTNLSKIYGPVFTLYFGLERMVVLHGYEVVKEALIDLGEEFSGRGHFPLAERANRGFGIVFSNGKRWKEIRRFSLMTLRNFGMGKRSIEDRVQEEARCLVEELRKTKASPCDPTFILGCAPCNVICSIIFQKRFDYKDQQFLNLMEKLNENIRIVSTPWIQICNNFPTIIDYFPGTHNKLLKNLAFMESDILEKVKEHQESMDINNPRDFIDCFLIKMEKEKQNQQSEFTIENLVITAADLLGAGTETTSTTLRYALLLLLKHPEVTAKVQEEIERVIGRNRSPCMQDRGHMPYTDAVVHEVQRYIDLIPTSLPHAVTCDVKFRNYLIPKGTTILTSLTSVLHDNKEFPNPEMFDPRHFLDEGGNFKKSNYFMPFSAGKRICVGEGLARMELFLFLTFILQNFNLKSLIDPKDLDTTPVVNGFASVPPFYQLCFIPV
CYP2C9 act: human CYP2C9 activators, primary screen, biochemical, luminescence. Cytochrome P450 2C9 (Homo sapiens), P11712. recombinant CYP2C9, luciferin-H conversion; active compounds read high; factor 1 = untreated enzyme, 0 = blocked. activation factor at 5 µM. 96,000 compounds, 1.4% hits. AID 1024, 2008;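 active = activation factor of 2 or more for CYP2C9 at a 5 µM dose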;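 note: 0 = sulfaphenazole-blocked wells and 1 = vehicle-only wells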
CYP2C19 act: human CYP2C19 activators, primary screen, biochemical, luminescence; recombinant CYP2C19, luciferin-H EGE luminescence; active compounds read high; 0 = fully inhibited enzyme, 1 = untreated enzyme; activation factor at 5 µM; 96,000 tested, under 10 active; AID 1025, 2008;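 active = activation factor of at least 2 at 5 µM in the primary screen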;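 note: 0 = wells with 2.5 mM tranylcypromine and 1 = vehicle-only wells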
sEH activator: soluble epoxide hydrolase activators, primary screen, biochemical, human sEH | activation, % at 2 µM | AID 717, 2007 | 91,000 compounds, 0.04% hits | purified human sEH enzymatic activity, activator screen; in the data active = activation above about 37%
* marks the source's active call; other numbers are inactive results; / = no result given. Most compounds without a hit are left out; they make up all but 27% or so of the library.

SMILES | CYP2C9 inhib | sEH inh | CYP2C19 inhib | CYP2C9 act | CYP2C19 act | sEH activator
Nc1nc(NCc2c(F)cccc2Cl)nn1-c1ccccc1 | -2 | 8 | 29 | 1 | 0.7 | -9
O=C(O)COc1ccccc1C1C2C(=O)N(c3ccccc3)C(=O)C2ON1c1ccccc1 (stereo unspecified) | 38 | / | 20 | 0.6 | 0.8 | /
O=C(COC(=O)c1ccc(NS(=O)(=O)c2ccc3c(c2)OCCO3)cc1)NCC1CCCO1 (stereo unspecified) | 83* | 13 | 37 | 0.2 | 0.6 | -13
Cc1ccc(S(=O)(=O)N2CCCC(c3nc(-c4ccc(C)o4)no3)C2)cc1 (stereo unspecified) | 83* | -17 | 90* | 0.2 | 0.1 | 19
CC(C)C1=C2OC(N)=C(C#N)C(C#N)=C2C(C)CC1 (stereo unspecified) | 10 | / | 15 | 0.9 | 0.8 | /
CN(CC(=O)NCc1cccs1)S(=O)(=O)c1cccc2nsnc12 | -25 | 0 | 83* | 1.2 | 0.2 | 0
CCOC(=O)CSC1=C(C#N)C(=O)NC(c2ccc(OC)cc2)S1 (stereo unspecified) | 94* | 9 | -10 | 0.1 | 1.1 | -7
Clc1ccc(Cc2nc(-c3cccnc3)no2)cc1 | 40 | 2 | 54* | 0.6 | 0.5 | 0
COc1cc(CNCCc2ccccc2F)ccc1OCc1ccc(Cl)nc1 | 33 | 0 | 76* | 0.7 | 0.2 | 1
Cc1cccc(NC(=S)NC(=O)/C=C/c2ccco2)n1 | 55* | 4 | 50 | 0.5 | 0.5 | -3
CCOc1cc(C2Nc3ccccc3C(=O)N2c2ccccc2)ccc1O (stereo unspecified) | 96* | -2 | 62* | 0 | 0.4 | 0
N#CC1(c2ccccc2)CCCN1C(=O)c1ccccc1Cl (stereo unspecified) | 0 | -2 | -5 | 1 | 1.1 | -1
O=C(CCCNS(=O)(=O)c1cccs1)N1CCc2ccccc2C1 | -62 | / | 55* | 1.6 | 0.4 | /
CCCCn1c(CN(Cc2ccccc2)Cc2ccccc2)nc2c1c(=O)n(C)c(=O)n2C | / | 6 | / | / | / | -4
CCCCc1c(C)nn(-c2nnc3c4ccccc4n(C)c3n2)c1C | 14 | -3 | 12 | 0.9 | 0.9 | 4
Cc1ccc(-c2noc(CCC(=O)NCCN3CCN(Cc4ccccc4)CC3)n2)cc1 | 62* | 9 | 51* | 0.4 | 0.5 | -6
COc1ccc(C(C(=O)NC2CCCC2)N2CCc3ccccc32)cc1 (stereo unspecified) | 2 | / | -14 | 1 | 1.1 | /
Cc1nc(-c2ccccn2)sc1C(=O)Nc1ccc(F)cc1 | -114 | 4 | 10 | 2.1* | 0.9 | -6
CCOc1ccc(NC(=O)Cn2nc(-c3ccccc3Cl)n(CC)c2=S)cc1 | 68* | 5 | 62* | 0.3 | 0.4 | -2
COc1ccc(C(C)(C)C)cc1NC(=O)c1cncc(Br)c1 | 28 | -13 | 19 | 0.7 | 0.8 | 14
COC(=O)c1cccc(Oc2nc(N3CCOCC3)nc(N3CCOCC3)n2)c1 | / | -13 | / | / | / | 17
Cc1ccc(NC(=O)C(C)c2ccc(-c3ccccc3)c(F)c2)c(C)c1 (stereo unspecified) | 8 | 7 | 4 | 0.9 | 1 | -6
CCOC(=O)N1CCC(NC(=O)Cn2c3c(c(-c4ccccc4Cl)cc2=O)CCC3)CC1 | 54* | / | 46 | 0.5 | 0.5 | /
COC(=O)C1=C(C)Nc2nnnn2C1c1ccc(Cl)cc1Cl (stereo unspecified) | 43 | -8 | 56* | 0.6 | 0.4 | 8
Cc1nc2ncnn2c(C)c1CCC(=O)Oc1ccccc1 | 8 | -19 | 21 | 0.9 | 0.8 | 16
SMILES | CYP2C9 inhib | sEH inh | CYP2C19 inhib | CYP2C9 act | CYP2C19 act | sEH activator
CC(C)n1c(CN2CCN(C)CC2)nc2c1c(=O)n(C)c(=O)n2C | / | 13 | / | / | / | -15
CCOc1cc(C2Nc3cccc4cccc(c34)N2)ccc1O | 38 | -10 | 69* | 0.6 | 0.3 | 7
CC(C)NC(=O)/C(=C\c1cccc([N+](=O)[O-])c1)NC(=O)c1ccccc1 | -8 | 9 | -1 | 1.1 | 1 | -11
CC1Cc2ccccc2N1C(=O)CSc1ncccc1C(=O)O (stereo unspecified) | -12 | -1 | -10 | 1.1 | 1.1 | 1
Cc1ccc(S(=O)(=O)NCCSc2nnc(N)s2)cc1 | -99 | 0 | 96* | 2* | 0 | 6
CC1CCN(C(=O)c2cc3ccccc3o2)CC1 | 22 | -9 | 86* | 0.8 | 0.1 | 9
Cc1cc(C)n(CC(O)Cn2c(C)c(C)c3ccccc32)n1 (stereo unspecified) | 71* | 7 | 32 | 0.3 | 0.7 | -7
COc1ccc(N2CCN(C(=O)C3CCCO3)CC2)cc1 (stereo unspecified) | -13 | -7 | 11 | 1.1 | 0.9 | 4
CC(=O)NCCn1c(SCC(=O)c2ccc(Cl)cc2)nc2ccccc2c1=O | 16 | -4 | 30 | 0.8 | 0.7 | 2
O=C(CCn1nc(-c2ccc(Cl)cc2)ccc1=O)NCc1cccnc1 | 27 | 3 | -2 | 0.7 | 1 | 0
O=c1c2cn[nH]c2nc(SCc2ccc3c(c2)OCCO3)n1-c1ccccc1 | 88* | 27 | 90* | 0.1 | 0.1 | -29
Cc1ccc(-c2noc(CCC(=O)NCCc3ccccc3Cl)n2)cc1 | 39 | 6 | 33 | 0.6 | 0.7 | -2
CCCCCCCCn1c(=O)c(C(=O)OCC)c(O)c2ccccc21 | 78* | 0 | 42 | 0.2 | 0.6 | -2
CCN(CC)C(=O)CN(Cc1ccccc1)S(=O)(=O)c1ccc(F)cc1 | -7 | -17 | 16 | 1.1 | 0.8 | 17
CCOCCOC(=O)C1=C(C)Nc2ccc(C)cc2S1 | 71* | / | 91* | 0.3 | 0.1 | /
COc1ccc(-n2c(SC)nc(O)c(Cc3ccccc3)c2=O)cc1 | -5 | 7 | -13 | 1 | 1.1 | -5
Cc1cc(NC(=O)COC(=O)C2CCN(S(=O)(=O)c3cccc(Cl)c3Cl)CC2)no1 | 15 | 5 | 14 | 0.9 | 0.9 | -6
COC(=O)c1ccccc1S(=O)(=O)C(C)(C)C | / | -10 | / | / | / | 10
O=S(=O)(NCC(c1cccnc1)N1CCN(c2ccc(F)cc2)CC1)c1cccs1 (stereo unspecified) | 58* | / | 88* | 0.4 | 0.1 | /
C=CCn1c(=O)c2ccccc2n2c(SCC(=O)/C(C#N)=C(\C)N)nnc12 | 15 | 16 | -12 | 0.8 | 1.1 | -16
C/C(Cn1nc([N+](=O)[O-])cc1C)=N\NC(=O)c1ccc(C(C)(C)C)cc1 | 38 | 0 | 21 | 0.6 | 0.8 | 1
CCCCn1nc2cc(C(=O)NC3CCCc4ccccc43)ccc2c1OCC (stereo unspecified) | 18 | 43 | 11 | 0.8 | 0.9 | -41
COc1ccc(OC)c(S(=O)(=O)N2CCC(C(=O)NCc3ccccc3OC)CC2)c1 | -144 | 32 | 35 | 2.4* | 0.7 | -35
O=S(=O)(c1cccc(-c2csc(-c3cccnc3)n2)c1)N1CCCCC1 | 94* | 13 | 94* | 0.1 | 0.1 | -14
COc1ccccc1CNC(=O)C[n+]1ccccc1 | 22 | -12 | -7 | 0.8 | 1.1 | 10
COc1ccc(NS(=O)(=O)c2ccc3oc4ccccc4c3c2)cn1 | 99* | -3 | 96* | 0 | 0 | 0
O=C(Cn1nnc(-c2ccccc2NC(=O)c2ccccc2F)n1)NCc1ccco1 | 49 | -8 | 9 | 0.5 | 0.9 | 13
Cc1cc(C)c(NC(=O)CC(C)(C)C)c(Cl)c1 | 3 | 0 | 2 | 1 | 1 | 1
